Compound activity deposited in PubChem by National Center for Advancing Translational Sciences (NCATS).
An excerpt weighted towards active compounds, which were near 7.3% of everything screened.
NPC1 promoter act = qHTS Assay for NPC1 Promoter Activators; Huh7 NPC1 promoter luciferase reporter, 24 h; Potency, µM (doses to about 9.22 µM), usual class: activators; 2.4% of 320,000 active; also: nearly all actives have a fitted effect of over 60% in size
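Compounds in DMSO were transferred onto Huh7 NPC1-luciferase reporter cells pre-incubated 2 h; after 24 h at 37 °C, Amplite reagent was dispensed and luminescence recorded 10 min later.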
FLuc modulator = qHTS profiling assay for firefly luciferase inhibitor/activator using purifed enzyme and Km concentrations of substrates (counterscreen for miR-21 project). Luciferin 4-monooxygenase (Photinus pyralis), P08659. purified FLuc, Km substrates, luminescence inhibition. Potency, µM (titrated, usually from 57.5 µM), most hits filed as inhibitors. 6.9% of 360,000 active. AID 588342, 2011; also: nearly all actives have a fitted effect of over 55% in size
Target sequence (P08659 whole entry, looked up): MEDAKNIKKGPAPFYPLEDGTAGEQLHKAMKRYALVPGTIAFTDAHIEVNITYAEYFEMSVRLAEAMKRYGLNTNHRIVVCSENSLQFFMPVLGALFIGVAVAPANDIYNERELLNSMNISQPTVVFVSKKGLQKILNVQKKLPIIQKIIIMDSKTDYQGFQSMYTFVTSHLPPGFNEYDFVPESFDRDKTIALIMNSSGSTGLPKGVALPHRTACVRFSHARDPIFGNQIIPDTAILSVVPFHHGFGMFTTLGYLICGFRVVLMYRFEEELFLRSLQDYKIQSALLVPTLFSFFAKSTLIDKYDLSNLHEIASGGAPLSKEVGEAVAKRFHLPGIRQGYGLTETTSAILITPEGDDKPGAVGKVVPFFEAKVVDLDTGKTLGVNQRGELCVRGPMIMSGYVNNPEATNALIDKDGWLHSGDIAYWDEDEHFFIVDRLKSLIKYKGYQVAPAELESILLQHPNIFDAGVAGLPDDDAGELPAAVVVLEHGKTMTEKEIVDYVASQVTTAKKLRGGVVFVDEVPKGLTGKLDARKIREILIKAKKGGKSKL
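Purified P. pyralis luciferase, 10 nM final, with Km-level 10 uM D-luciferin and 10 uM ATP in 50 mM Tris acetate pH 7.5, 10 mM Mg acetate, 0.01% Tween-20, 0.05% BSA; 6-point qHTS titration about 60 µM downward; luminescence read.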
Luc counter = Counterscreen for Luciferase (Kinase-Glo TM) Inhibition | Potency, µM (doses to about 38.3 µM), most hits filed as inhibitors | 0.28% of 200,000 active | Kinase-Glo luciferase, ATP luminescence, 8 min | Luciferin 4-monooxygenase (Photuris pensylvanica), Q27757; also: nearly all actives have a fitted effect of over 60% in size
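Light output from Kinase-Glo luciferase with luciferin and 10 uM ATP in 50 mM imidazole pH 7.2, KCl, MgCl2, Tween 20, BSA; compound pin-delivered, 8-min ambient incubation, then luminescence read.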
ELG1 genotox = qHTS screen for small molecules that induce genotoxicity in human embryonic kidney (HEK293T) cells expressing luciferase-tagged ELG1; 1.3% of 330,000 active; Potency, µM (highest dose often 46 µM), usual class: activators; HEK293T ELG1-luciferase reporter, luminescence, 16 h; also: nearly all actives have a fitted effect of over 60% in size
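Reporter readout depends on ELG1 protein level, which increases with genetic stress. After 16 hr compound exposure at 37 °C, luciferase activity was quantified using ONE-Glo.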
Rab9 promoter act = qHTS Assay for Rab9 Promoter Activators. Huh7 Rab9 promoter-luciferase reporter, luminescence, 24 h. Potency, µM (highest dose often 9.22 µM), usual class: activators. 2.8% of 320,000 active. AID 485297, 2010; also: nearly all actives have a fitted effect of over 60% in size
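Huh7 reporter line, Rab9 promoter upstream of luciferase. Compound exposure 24 h at 37 °C in reduced-serum medium with 10% FBS. Read-out: luminescence.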
SMN2 splice enh = qHTS Assay for Enhancers of SMN2 Splice Variant Expression. HEK293 SMN2-luciferase splicing reporter, luminescence, 30-36 h. Potency, µM (doses to about 46.1 µM), usual class: activators. 2.8% of 210,000 active. AID 1458, 2008; also: nearly all actives have a fitted effect of over 55% in size
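qHTS luciferase splicing reporter: luminescence rises when SMN2 exon 7 is included in transfected HEK293 cells. Compound exposure lasted 30-36 h at 37C, with 4.5 mM final sodium butyrate as control, followed by a ONE-Glo read.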
Numbers stand for hits; 0 = inactive; ? = inconclusive; - = no result given; [ ] = remark or other dose. Calls follow the shape of the dose curve; as a rule, active = well fitted curve in the direction sought with a large enough effect; inconclusive = small, poorly fitted or top-dose-only effect, or another doubt; inactive = no such curve, though single readings can be large; an effect the other way counts as inactive or inconclusive.

SMILES	NPC1 promoter act	FLuc modulator	Luc counter	ELG1 genotox	Rab9 promoter act	SMN2 splice enh
CCN1CCc2nc3sc(C(=O)c4ccccc4)c(N)c3cc2C1	-	9.5µM	-	-	-	0
O=C(/C=C/c1cccc([N+](=O)[O-])c1)c1ccccc1	-	-	0	-	-	0
CC(=O)N(C)c1ccc(N=Nc2c(C)[nH]n(-c3ccccc3)c2=O)cc1	0	0	-	0	0	-
Cc1ccc(Nc2nc3nonc3nc2Nc2cccc(C(F)(F)F)c2)cc1Cl	-	0	-	-	-	0
CCCC(=O)Nc1ccc2c(c1)nc1n2CCOC1	0	0	0	0	0	0
Cc1nc(C)c(-c2csc(Nc3cccc(O)c3)n2)s1	?	11µM	0	?	?	-
CCOc1ccccc1NC(=O)C(NCCc1ccc(OC)cc1)c1ccccc1 (configuration not stated)	0	26.9µM	-	0	0	-
Fc1cccc(NCc2cn3ccccc3n2)c1	1.8µM	9.5µM	?	2.3µM	0.79µM	2.5µM
C=CCOC(=O)c1ccc(N2CCN(c3ccccc3)CC2)nc1	0	17µM	-	0	0	-
COc1ccc(S(=O)(=O)N2CCCCC2)cc1NC(=O)c1[nH]c(C)c(C(C)=O)c1C	-	-	-	12µM	-	-
Cc1ccc(C(=O)Nc2cccc(Oc3ccccc3)c2)o1	0	19µM	0	?	?	0
CCc1cc2c(=O)c(-c3cscn3)coc2cc1OC	3.55µM	1.69µM	0	?	2µM	12.6µM
CCC(NC(=O)c1cc(COc2cncc(Cl)c2)on1)c1ccncc1 (configuration not stated)	0	0	-	0	0	-
CC(C)(c1ccccc1)c1ccc(OCc2ccc(C(=O)O)o2)cc1	2.82µM	26.9µM	-	?	1.12µM	-
COc1ccccc1/C=C1\SC(=S)N(CCC(=O)NCCCn2ccnc2)C1=O	0	?	-	0	0	-
O=C(N/N=C/c1cccc(OCc2ccccc2)c1)c1cccs1	0	13µM	0	0	0	0
Cc1ccccc1Nc1c(-c2ccc(N3CCOCC3)cc2)nc2cnccn12	?	1.5µM	-	?	?	-
Cc1ccc(OCC(=O)Nc2ccc3c(c2)OCO3)c([N+](=O)[O-])n1	?	6µM	0	?	?	20µM
CN(C)S(=O)(=O)N1CCc2ccc(NC(=O)c3ccc(C(F)(F)F)cc3)cc2C1	0	4.8µM	-	0	0	-
COc1ccc(NC(=O)CSC2CCCCC2)cc1	3.2µM	12µM	0	?	3.5µM	0
Cc1ccc(-n2cc(CNCCn3nc(C)cc3C)c(-c3ccc(F)cc3)n2)cc1	0	27µM	0	0	0	-
COc1ccc(C2C(=O)N(C3CCCCCC3)CC(=O)N2CCC2=CCCCC2)cc1 (configuration not stated)	-	0	-	-	-	-
COCCN=c1scc(-c2ccc3c(c2)NC(=O)CO3)n1/N=C(\C)c1ccc(O)cc1	0	0	-	0	0	-
Cc1ccc(Nc2sc(C(=O)c3ccccc3)c(N)c2S(=O)(=O)c2ccccc2)c(C)c1	-	0	-	-	-	0
Cc1ccc(C(=O)COC(=O)c2cccc([N+](=O)[O-])c2)s1	0	4.8µM	-	0	0	-
SMILES	NPC1 promoter act	FLuc modulator	Luc counter	ELG1 genotox	Rab9 promoter act	SMN2 splice enh
CCc1noc(C)c1C(=O)Nc1nc2ccc(S(C)(=O)=O)cc2s1	0	2.4µM	-	0	0	-
COc1ccc(C(=O)Nc2ccccc2C(=O)Nc2ccc(C(=O)O)cc2)cc1	?	0.76µM	-	?	?	-
O=C(CNc1cccc(Cl)c1)c1ccc(Br)cc1	0	?	-	0	0	-
c1ccc(Oc2ccc(-c3ccnc4ncnn34)cc2)cc1	0	0	0	0	0	0
COc1ccc(-c2cc(C(=O)Nc3c(C)n(C)n(-c4ccccc4)c3=O)c3ccccc3n2)cc1OC	0	21µM	-	0	0	-
COc1ccccc1NC(=O)c1cc2cc3ccc(OC)c(Cl)c3nc2s1	-	0	-	-	-	-
COc1ccc(C(=O)Sc2ccc(Cl)cc2)cc1OC	0	2.7µM	0	0	0	0
O=C(Nc1ccc(OC(F)(F)F)cc1)c1n[nH]c(Cn2cncn2)n1	0	12µM	0	0	0	0
COc1cccc(NC(=O)c2cnsn2)c1	0	?	?	?	0	0
CCCCn1c(N)c(N(CCOC)C(=O)CSc2n[nH]c(-c3ccc(C)cc3)n2)c(=O)[nH]c1=O	0	0	-	0	0	-
CCOC(=O)c1cnc(SCC(=O)c2ccc(Cl)cc2)nc1N	0	0	0	?	0	0
Cc1nn(-c2ccccc2)c2c1C(c1ccco1)C(C#N)=C(N)O2 (configuration not stated)	0	13µM	0	0	0	0
NC(=O)c1ccc(NC(=O)c2ccc(CN3CCOCC3)cc2)cc1	0	0	0	0	0	0
O=C(c1cc2c(s1)CCCC2)N1CCN(Cc2ccc3c(c2)OCO3)CC1	0	0	0	0	0	0
O=C(O)/C(=C\c1ccncc1)c1cccc2ccccc12	-	-	0[7.66 µM]	-	-	0[9.22 µM]
COc1ccc(/C=C2\Oc3cc(OC(=O)N4CCOCC4)ccc3C2=O)cc1	0	6.75µM	-	0	0	-
CCCCn1cc(S(=O)(=O)c2ccc(CC)cc2)c(=O)c2cc(F)c(N3CCCC(C)C3)cc21 (configuration not stated)	-	0	-	-	-	-
Cc1ccc(C)c(NC(=O)Cn2cc(C(=O)c3cccs3)c3ccccc32)c1	-	0	-	-	-	0
COc1ccc(C)cc1NC(=O)NC1CCCCCCC1	0	15µM	-	0	0	-
Nc1ncnc2c1ncn2[C@@H]1O[C@H](COS(=O)(=O)O)[C@@H](O)[C@H]1O	0	0	-	0	0	-
Clc1cccc(-n2ncc3c(NC4CCCCCC4)ncnc32)c1	-	6.01µM	-	-	-	-
O=C1CN(c2ccccc2)C(=S)N1C(=O)c1ccc(Br)cc1	2.2µM	12µM	-	18µM	3.2µM	-
COc1ccc2nc(NC(=O)c3ccc([N+](=O)[O-])o3)sc2c1	?	2.1µM	-	0	2.8µM	-
Cc1oc(-c2ccc(-c3ccccc3)cc2)nc1CN(CCO)C(C)C	?	10.7µM	-	?	?	-
CCOc1ccc(NC(=O)NC(C)c2c(-n3cccc3)sc3c2CCN(CC)C3)cc1 (configuration not stated)	-	0	-	-	-	-
FC(F)(F)Oc1ccc(Nc2nc3ccccc3o2)cc1	2.5µM	8.5µM	0	?	?	?
CC(=O)Nc1ccc(NC(=O)/C=C/c2ccc3c(c2)OCO3)cc1	0	?	0	0	0	0
CN(C)c1ccc(/C=C2\CCCc3c2nc2ccccc2c3C(=O)O)cc1	2.5µM	4.3µM	-	12µM	0.89µM	-
CC(C)(C)C(=O)Nc1sc(-c2ccccc2)cc1C(=O)O	4.5µM	11µM	-	0	3.2µM	-
